# Laboratory results: PubChem BioAssay (NCATS)
# Records with an inconclusive call do not appear. The source made the active and inactive calls. Unless noted, calls come from the whole dose curve; as a rule, active = well fitted curve in the direction sought with a large enough effect; inconclusive = small, poorly fitted or top-dose-only effect, or another doubt; inactive = no such curve, though single readings can be large; an effect the other way counts as inactive or inconclusive.
# Legend:
# [1] = target: Tyrosine-protein kinase Yes (Homo sapiens) (UniProt P07947); assay: qHTS for small molecule inhibitors of Yes1 kinase: Primary Screen (AID 686947); note: nearly all actives have a fitted effect of over 60% in size; note: potency is the fitted concentration of half-maximal effect
# Sequence of Tyrosine-protein kinase Yes (Homo sapiens) (P07947 whole entry, looked up): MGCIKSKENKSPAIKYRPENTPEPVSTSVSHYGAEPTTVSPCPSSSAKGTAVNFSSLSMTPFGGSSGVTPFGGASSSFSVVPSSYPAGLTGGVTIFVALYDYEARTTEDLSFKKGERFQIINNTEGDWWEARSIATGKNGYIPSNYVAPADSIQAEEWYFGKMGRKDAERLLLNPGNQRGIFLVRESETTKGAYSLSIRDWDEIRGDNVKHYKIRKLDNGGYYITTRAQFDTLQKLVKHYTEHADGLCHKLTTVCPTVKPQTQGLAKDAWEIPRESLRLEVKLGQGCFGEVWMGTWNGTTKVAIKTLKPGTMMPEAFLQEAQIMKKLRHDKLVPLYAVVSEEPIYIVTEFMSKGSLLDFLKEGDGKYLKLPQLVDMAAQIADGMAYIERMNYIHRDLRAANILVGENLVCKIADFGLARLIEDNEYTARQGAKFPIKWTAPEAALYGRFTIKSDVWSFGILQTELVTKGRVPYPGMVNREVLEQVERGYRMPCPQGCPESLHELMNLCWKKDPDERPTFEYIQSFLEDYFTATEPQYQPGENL
# Procedure, shortened: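 ADP-Glo luminescence readout; final 4 nM Yes1, 0.1 mM ATP, 0.3 mg/mL poly(E4Y), Tris pH 7.5, MgCl2, DTT, Brij-35. 20 min compound preincubation, 60 min reaction at RT. Normalized to DMSO wells with and without enzyme.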
# [2] = qHTS for small molecule inhibitors of Yes1 kinase: Counter Assay (AID 686950);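 note: no kinase present so only ADP-Glo detection of a fixed ADP amount is tested; luminescence from ADP-Glo reporting ADP in a fixed ATP and ADP mixture; 0% = DMSO wells with ATP plus ADP and -100% = ATP-only wells without ADP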
# Procedure, shortened: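 Enzyme-free ADP-Glo interference check: compounds were preincubated 20 min in buffer, then an ATP/ADP mix (0.08 mM ATP, 0.02 mM ADP final) was added for 60 min at room temperature before two-step ADP-Glo luminescence detection.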
# [3] = qHTS profiling for inhibitors of Plasmodium falciparum (3D7) proliferation (AID 743322; call rule not given here;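 note: infected erythrocytes exposed to compound for 72 h before lysis; 100% = DMSO vehicle wells and 0% = 0.29 µM artemisinin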); conditions: P. falciparum 3D7 proliferation; at 28.7 µM (top of the series) unless noted
# Procedure, shortened: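 Erythrocytes infected with P. falciparum (0.3% parasitemia, 2.5% hematocrit) incubated with compounds 72 h at 37 C, 5% CO2. Lysis with saponin/Triton buffer containing SYBR Green I, overnight at room temperature in the dark; DNA fluorescence (485/535 nm) normalised to 0.29 uM artemisinin and DMSO.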
# [4] = qHTS profiling for inhibitors of Plasmodium falciparum (DD2) proliferation (AID 743323; call rule not given here); conditions: lower = more inhibition; at 28.7 µM (top of the series) unless noted
# Procedure, shortened: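 1536-well qHTS; infected RBCs 0.3% parasitemia/2.5% Hct final; cpd 72 h 37 C 5% CO2; lysis buffer + SYBR Green I, o/n RT dark; FI 485/535; norm. to 0.29 uM artemisinin and DMSO, plate-stack corrected.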
# [5] = qHTS Assay for Identifying Gametocytocidal Compounds (AID 743244); note: potency is the fitted concentration of half-maximal effect;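 for max response: % is set by controls: 0 for no effect and ±100 for the full control effect; actives lower the fluorescent signal which means gametocytes are killed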; conditions: P. falciparum 3D7 stage III-V gametocytes, alamarBlue, 72 h; max response: stronger effect = lower value
# Procedure, shortened: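 Stage III-V P. falciparum 3D7 gametocytes, 20,000 per well, were exposed to compounds for 72 h at 37C, 5% CO2. AlamarBlue was then added for 24 h and viability was read as fluorescence at Ex 525/Em 598 nm.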
# [6] = target: Arylsulfatase A (Homo sapiens) (UniProt P15289); assay: qHTS screen for enhancers of Arylsulfatase A (ASA1): LOPAC Validation Assay (AID 720538); conditions: ASA enzyme activity, LOPAC qHTS enhancer assay; at 57.5 µM (top of the series)
# Sequence of Arylsulfatase A (Homo sapiens) (P15289 whole entry, looked up): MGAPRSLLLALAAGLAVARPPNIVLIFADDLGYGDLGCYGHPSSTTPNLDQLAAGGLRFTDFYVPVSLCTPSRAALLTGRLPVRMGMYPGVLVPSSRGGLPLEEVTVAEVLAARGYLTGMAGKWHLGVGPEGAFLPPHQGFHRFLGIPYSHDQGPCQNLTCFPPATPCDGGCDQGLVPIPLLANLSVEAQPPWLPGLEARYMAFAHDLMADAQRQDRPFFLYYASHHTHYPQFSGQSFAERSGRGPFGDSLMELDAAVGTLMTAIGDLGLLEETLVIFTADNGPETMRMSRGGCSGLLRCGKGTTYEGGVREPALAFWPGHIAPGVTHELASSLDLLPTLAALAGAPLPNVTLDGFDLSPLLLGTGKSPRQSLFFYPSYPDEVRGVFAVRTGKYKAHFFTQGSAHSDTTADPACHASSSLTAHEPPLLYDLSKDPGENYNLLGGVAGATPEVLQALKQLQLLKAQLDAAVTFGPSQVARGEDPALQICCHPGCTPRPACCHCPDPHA
# Procedure, shortened: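 Enhancer assay in patient-derived MLD fibroblasts carrying ASA-I179S: 48 h compound exposure at 37 C, then 14 h room-temperature pNCS turnover (0.5 mM final) in lysis buffer. Read by fluorescence at 525/598 nm after NaOH stop.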
# [7] = qHTS for compounds that reverse cellular toxicity of Amyloid beta (A-beta) peptide in yeast: LOPAC Validation Assay (AID 720559);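 note: plate controls were DMSO for no effect and equimolar ferric chloride plus clioquinol rescue for full effect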
# Procedure, shortened: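 Rescue of A-beta toxicity was scored as yeast growth by 600 nm absorbance after 48 hr at 30 C with compound. Normalization used DMSO (negative) and equimolar ferric chloride plus clioquinol (positive).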
# [8] = qHTS for Activators of Parkin Expression: LOPAC Validation Assay (NLuc Reporter) (AID 720572;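 note: 0% = DMSO and 100% = positive control compound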)
# Procedure, shortened: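 Neuronal line stably carrying a FLuc/NLuc coincidence reporter under the Parkin promoter, seeded 24 h, then dosed in 7-point series for 24 h at 37 C. NLuc luminescence read after FLuc; normalized to DMSO and positive control (100%).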
# [9] = qHTS for Activators of Parkin Expression: LOPAC Validation Assay (FLuc Reporter) (AID 720573;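 note: 0% = DMSO and 100% = positive control compounds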)
# Procedure, shortened: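 FLuc signal from Parkin-promoter coincidence reporter neuronal cells, normalized to DMSO and positive control (100%). Cells (1,500/well) pre-incubated 24 h, then exposed to LOPAC compounds in 7-point dose response for 24 h at 37 C, 5% CO2.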
# [10] = target: T1, Hexokinase-4 (Homo sapiens) + Glucokinase regulatory protein (Homo sapiens) (UniProt P35557+Q14397); assay: qHTS assay for inhibitors of recombinant human GCK-GKRP interaction: Diaphorase-coupled assay (AID 743205)
# T1 sequence (P35557 whole entry, looked up): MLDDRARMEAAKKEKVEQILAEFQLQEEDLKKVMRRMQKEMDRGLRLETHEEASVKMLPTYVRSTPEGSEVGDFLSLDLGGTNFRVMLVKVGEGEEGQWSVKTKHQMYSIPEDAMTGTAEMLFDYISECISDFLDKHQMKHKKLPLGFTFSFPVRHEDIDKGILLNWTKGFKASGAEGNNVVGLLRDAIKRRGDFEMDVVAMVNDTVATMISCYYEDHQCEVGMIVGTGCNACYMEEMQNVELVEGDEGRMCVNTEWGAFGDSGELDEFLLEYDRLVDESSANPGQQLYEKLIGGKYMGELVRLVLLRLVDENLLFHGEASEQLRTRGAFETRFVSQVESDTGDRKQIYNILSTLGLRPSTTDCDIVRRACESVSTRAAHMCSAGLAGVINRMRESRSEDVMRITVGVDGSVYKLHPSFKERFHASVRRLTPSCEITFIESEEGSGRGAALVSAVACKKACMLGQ
# T1 sequence (Q14397 whole entry, looked up): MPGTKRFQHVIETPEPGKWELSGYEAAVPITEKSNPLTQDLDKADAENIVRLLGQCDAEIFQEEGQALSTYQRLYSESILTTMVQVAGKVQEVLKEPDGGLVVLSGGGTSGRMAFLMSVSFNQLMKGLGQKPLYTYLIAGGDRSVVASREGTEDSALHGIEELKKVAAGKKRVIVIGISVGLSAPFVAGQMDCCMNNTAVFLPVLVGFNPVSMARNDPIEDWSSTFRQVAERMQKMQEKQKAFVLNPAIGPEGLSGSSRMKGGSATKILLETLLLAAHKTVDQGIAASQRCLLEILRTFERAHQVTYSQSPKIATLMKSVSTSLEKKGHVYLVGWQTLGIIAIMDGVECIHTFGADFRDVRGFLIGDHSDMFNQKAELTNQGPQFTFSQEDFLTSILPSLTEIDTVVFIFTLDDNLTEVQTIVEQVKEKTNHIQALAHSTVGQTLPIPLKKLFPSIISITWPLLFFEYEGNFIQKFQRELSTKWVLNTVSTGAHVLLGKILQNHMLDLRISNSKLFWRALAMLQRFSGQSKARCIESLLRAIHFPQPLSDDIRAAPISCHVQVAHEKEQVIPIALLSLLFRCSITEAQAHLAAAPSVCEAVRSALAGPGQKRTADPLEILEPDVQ
# Procedure, shortened: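 A kinetic fluorescence read (Ex 525/Em 590 nm, every minute for 30 minutes) tracked resorufin from a G6PDH-diaphorase coupled GCK reaction. It contained 10 nM GST-GCK, 10 nM FLAG-GKRP, 5 mM glucose, 0.4 mM ATP in Hepes pH 7.6. Normalized to with/without-enzyme DMSO controls.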
# [11] = target: T1, Hexokinase-4 (Homo sapiens) + Glucokinase regulatory protein (Homo sapiens); assay: qHTS assay for inhibitors of recombinant human GCK-GKRP interaction: ADP-Glo assay (AID 743206);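 note: plate controls were DMSO plus enzyme for no effect and no enzyme for full effect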
# Procedure, shortened: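 GST-GCK and FLAG-GKRP (15 nM each in the dispensed mix, with 2 uM S6P) react with 0.4 mM ATP and 5 mM glucose (final) in Hepes pH 7.6 for 60 min at room temperature. ADP is measured by ADP-Glo luminescence.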
# [12] = target: T1, Hexokinase-4 (Homo sapiens) + Glucokinase regulatory protein (Homo sapiens); assay: qHTS assay for inhibitors of recombinant human GCK-GKRP interaction: HTRF assay (AID 743207);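 note: 0% = DMSO with GCK present and -100% = DMSO wells lacking GCK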
# Procedure, shortened: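 After 60 min equilibration at room temperature with anti-FLAG XL665 and anti-GST antibodies, FRET ratio (665/615 nm, excitation 320 nm) was read. Proteins: GST-GCK and FLAG-GKRP, each 5 nM, plus 2 uM S6P, pH 7.1 buffer; GCK-free wells define minimum signal.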
structure (smiles),measurement,setting,value
CN(C)CCCNC(=O)c1ccc(-c2cc(O)c3ncccc3c2)cc1,Potency,[1],38700 nM (active)
same,outcome,[2],inactive
same,remaining parasite growth % (stronger effect = lower value),[3],3.59%
same,"activity, percent of control",[4],5.19%
O=C(O)c1ccc(O)c2ncc(N3CCOCC3)cc12,Potency,[1],inactive
same,outcome,[2],inactive
same,remaining parasite growth % (stronger effect = lower value),[3],22.3%
CCC(=O)N1CCN(c2ccc(-n3c(=O)ccc4cnc5ccc(-c6cnc7ccccc7c6)cc5c43)cc2C(F)(F)F)CC1,Potency,[1],inactive
same,outcome,[2],inactive
same,remaining parasite growth % (stronger effect = lower value),[3],4.73%
same,"activity, percent of control",[4],15.4%
CNC(=O)c1cc(Oc2ccc(NC(=O)Nc3ccc(Cl)c(C(F)(F)F)c3)c(F)c2)ccn1,Potency,[1],4870 nM (active)
same,outcome,[2],inactive
same,max response,[5],21.4% (inactive)
same,remaining parasite growth % (stronger effect = lower value),[3],1.04%
same,"activity, percent of control",[4],5.46%
CCC=CC[C@H]1C(=O)CC[C@@H]1CC(=O)OC,Potency,[1],inactive
same,outcome,[2],inactive
same,remaining parasite growth % (stronger effect = lower value),[3],94.5%
same,"activity, percent of control",[4],93.1%
CC(C)C[C@@H](C(=O)N[C@H](C(=O)OC1CCCC1)c1ccccc1)[C@H](O)C(=O)NO,Potency,[1],inactive
same,outcome,[2],inactive
same,remaining parasite growth % (stronger effect = lower value),[3],3.5%
same,"activity, percent of control",[4],9.3%
Cc1csc(-c2nnc(Nc3ccc(Oc4ncccc4-c4ccnc(N)n4)cc3)c3ccccc23)c1,Potency,[1],inactive
same,outcome,[2],inactive
same,remaining parasite growth % (stronger effect = lower value),[3],93.3%
same,"activity, percent of control",[4],85.6%
CC(C)Oc1cc(Nc2nc(N[C@@H](C)c3ccc(F)cn3)ncc2Cl)[nH]n1,Potency,[1],6.1 nM (active)
same,outcome,[2],inactive
same,Potency,[5],2350 nM (active)
same,remaining parasite growth % (stronger effect = lower value),[3],3.18%
same,"activity, percent of control",[4],5.44%
C[C@H]1O[C@@H](n2cc(F)c(=O)[nH]c2=O)[C@H](O)[C@H]1O,outcome,[6],inactive; inhibitor; fitted 8.4921 uM
same,outcome,[7],inactive
same,outcome,[8],inactive
same,outcome,[9],inactive
same,outcome,[10],inactive
same,outcome,[11],inactive
same,outcome,[12],inactive
same,max response,[5],6.51% (inactive)
CC(C)CNc1ccnc(NCc2csc(-c3ccccc3)n2)n1,remaining parasite growth % (stronger effect = lower value),[3],3.03%
same,"activity, percent of control",[4],6.76%
CN1CCN2c3ncccc3Cc3ccccc3C2C1 (configuration not stated),max response,[5],6.21% (inactive)
C=CCc1cccc(C=NNC(=O)CN2CCN(Cc3ccccc3)CC2)c1O,outcome,[7],inactive
same,outcome,[8],inactive
same,outcome,[9],inactive
same,outcome,[10],inactive
same,outcome,[11],inactive
same,outcome,[12],inactive
CO[C@H]1O[C@@H]2O[C@@]3(C)CC[C@@H]4[C@@H](C)CC[C@@H]([C@H]1C)[C@@]24OO3,Potency,[5],11.8 nM (active)
O=C1NC(=O)C(c2cnc3ccccn23)=C1c1cn2c3c(cccc13)CN(C(=O)N1CCOCC1)CC2,remaining parasite growth % (stronger effect = lower value),[3],49.3%
same,"activity, percent of control",[4],63.3%
CCN(CC)CCCCNc1nc2cc(Cl)c(Cl)cc2nc1-c1ccc(-c2cccs2)s1,outcome,[2],inactive
same,remaining parasite growth % (stronger effect = lower value),[3],0.96%
same,"activity, percent of control",[4],1.46%
CO[C@@H]1C(N(C)C(=O)c2ccccc2)C[C@H]2O[C@]1(C)n1c3ccccc3c3c4c(c5c6ccccc6n2c5c31)C(=O)NC4=O (some centres not stated),remaining parasite growth % (stronger effect = lower value),[3],110%
same,"activity, percent of control",[4],103%
O=C1CN2Cc3c(ccc(Cl)c3Cl)N=C2N1,remaining parasite growth % (stronger effect = lower value),[3],87%
same,"activity, percent of control",[4],93.4%
O=C(O)Cc1cccc(OCCCN(Cc2cccc(C(F)(F)F)c2Cl)CC(c2ccccc2)c2ccccc2)c1,outcome,[2],inactive
same,remaining parasite growth % (stronger effect = lower value),[3],36.2%
same,"activity, percent of control",[4],34.1%
CC(=O)Nc1cccc(-n2c(=O)n(C3CC3)c(=O)c3c(Nc4ccc(I)cc4F)n(C)c(=O)c(C)c32)c1,Potency,[1],inactive
same,outcome,[2],inactive
same,remaining parasite growth % (stronger effect = lower value),[3],-2.85%
same,"activity, percent of control",[4],-0.291%
CN(C)CCN(Cc1ccc(Cl)cc1)c1ccccn1,max response,[5],18.2% (inactive)
COC(=O)Nc1ccc(-c2nc(N3CCOCC3)c3cnn(C4CCN(C(=O)OC)CC4)c3n2)cc1,Potency,[1],inactive
same,outcome,[2],inactive
same,remaining parasite growth % (stronger effect = lower value),[3],3.29%
same,"activity, percent of control",[4],7.64%
CS(=O)(=O)c1ccc(C2=C(c3ccccc3)C(=O)OC2)cc1,max response,[5],3.44% (inactive)
Cc1ccc(NC(=O)c2ccc(CN3CCN(C)CC3)cc2)cc1Nc1nc(-c2cccnc2)cs1,Potency,[1],345 nM (active)
same,outcome,[2],inactive
same,remaining parasite growth % (stronger effect = lower value),[3],0.463%
same,"activity, percent of control",[4],5.7%
CN(C)CCN(C)C(=O)c1ccc(NC(=O)Nc2ccc(-c3nc(N4CCOCC4)c4ccn(CC(F)(F)F)c4n3)cc2)cc1,outcome,[2],inactive
same,Potency,[5],23500 nM (active)
same,remaining parasite growth % (stronger effect = lower value),[3],-0.909%
same,"activity, percent of control",[4],0.114%
NC(=O)c1ccc(N(C(N)=O)c2c(F)cccc2F)nc1-c1ccc(F)cc1F,Potency,[1],inactive
same,outcome,[2],inactive
same,remaining parasite growth % (stronger effect = lower value),[3],84.7%
same,"activity, percent of control",[4],83.3%
CN(C)CC[C@H](CSc1ccccc1)Nc1ccc(S(=O)(=O)NC(=O)c2ccc(N3CCN(Cc4ccccc4-c4ccc(Cl)cc4)CC3)cc2)cc1[N+](=O)[O-],remaining parasite growth % (stronger effect = lower value),[3],11.6%
same,"activity, percent of control",[4],9.74%
Clc1ccc(COC(Cn2ccnc2)c2ccc(Cl)cc2Cl)c(Cl)c1 (configuration not stated),remaining parasite growth % (stronger effect = lower value),[3],-0.257%
same,"activity, percent of control",[4],-0.374%
O=C(Nc1ccc(OC(F)(F)F)cc1)c1sccc1NCc1ccnc2ccccc12,outcome,[2],inactive
same,remaining parasite growth % (stronger effect = lower value),[3],71.5%
same,"activity, percent of control",[4],75.1%
CC(C)(CO)[C@@H](O)C(=O)NCCC(=O)O,max response,[5],-8.71% (inactive)
COc1cccc(OC)c1-c1cc(C(=O)NC2(C(=O)O)C3CC4CC(C3)CC2C4)nn1-c1ccnc2cc(Cl)ccc12 (configuration not stated),Potency,[1],inactive
same,outcome,[2],inactive
same,remaining parasite growth % (stronger effect = lower value),[3],23.7%
same,"activity, percent of control",[4],56.1%
